In PubChem BioAssay (EPA / NIEHS):
Records with an inconclusive call do not appear. The source holds several records for some structures; these can differ, active in one and inactive in another. Activity calls are given as the source filed them. How the source made its calls, unless noted: active means hit-call score of the fitted dose curve at least 0.9, where 1 is the maximum; inconclusive means response in the unintended direction; inactive means score below 0.9.

Tests used:
[1] = TOX21_p53_BLA_p2_viability: Viability Assessment in the Tox21 HCT-116 p53 Agonism Beta-lactamase Assay, Phase 2 (AID 2283591);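 further: actives lower the ATP signal meaning cytotoxicity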
Outline: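 Cytotoxicity readout: CellTiter-Glo ATP luminescence, 30 min at room temperature, after the beta-lactamase read. Cells were HCT116 exposed 16 h at 37C to compounds pin-transferred at 217-fold dilution from DMSO stocks.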

[2] = molecular target: Cellular tumor antigen p53 (Homo sapiens) (UniProt P04637); experiment: TOX21_p53_BLA_p2_ratio: Tox21 HCT-116 p53 Agonism Beta-lactamase Assay, Ratio, Phase 2 (AID 2283592)
Cellular tumor antigen p53 (Homo sapiens), sequence (P04637 whole entry, looked up): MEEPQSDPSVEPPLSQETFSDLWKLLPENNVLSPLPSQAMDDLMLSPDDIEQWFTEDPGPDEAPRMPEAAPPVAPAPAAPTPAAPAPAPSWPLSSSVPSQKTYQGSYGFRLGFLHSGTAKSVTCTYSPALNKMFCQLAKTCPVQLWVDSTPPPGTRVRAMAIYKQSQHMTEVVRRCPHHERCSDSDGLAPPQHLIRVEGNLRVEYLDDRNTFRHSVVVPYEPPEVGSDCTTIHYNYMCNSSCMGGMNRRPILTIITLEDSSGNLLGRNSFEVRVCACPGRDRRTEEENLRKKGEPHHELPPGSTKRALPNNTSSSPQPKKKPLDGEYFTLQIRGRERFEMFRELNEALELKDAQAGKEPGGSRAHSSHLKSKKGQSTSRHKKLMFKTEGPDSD
Outline: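 Readout: blue/green (460/530 nm) FRET emission ratio after 2 h CCF4-AM loading at room temperature, excitation 405 nm. HCT116 p53 bla cells, 16 h compound exposure at 37C, 5% CO2; agonist direction fitted against DMSO baseline.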

[3] = TOX21_p53_BLA_p3_viability: Viability Assessment in the Tox21 HCT-116 p53 Agonism Beta-lactamase Assay, Phase 3 (AID 2283593);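 further: cells exposed to compound for 16 h before reading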
Outline: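 Cellular ATP was quantified by CellTiter-Glo luminescence, read after 30 min at room temperature. Beforehand, HCT116 cells (4000/well) received compound 5 h post-seeding, 217-fold diluted from DMSO, then incubated 16 h at 37C.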

[4] = molecular target: Cellular tumor antigen p53 (Homo sapiens) (UniProt P04637); experiment: TOX21_p53_BLA_p3_ratio: Tox21 HCT-116 p53 Agonism Beta-lactamase Assay, Ratio, Phase 3 (AID 2283596)
Outline: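 Cells were seeded at 4000/well, rested 5 h at 37C, then dosed with DMSO compound solutions (217-fold dilution) for 16 h. CCF4-AM substrate was loaded for 2 h at room temperature, and the 460/530 nm emission ratio was fitted for gain of signal versus DMSO.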

[5] = TOX21_p53_BLA_p4_viability: Viability Assessment in the Tox21 HCT-116 p53 Agonism Beta-lactamase Assay, Phase 4 (AID 2283597);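 further: hits lower the luminescence signal meaning cytotoxicity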
Outline: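 ATP content by CellTiter-Glo luminescence, 30 min RT, read after the beta-lactamase ratio step. Cells: HCT116, 4000/well, compound added after 5 h, exposure 16 h at 37C. Signal loss = reduced viability.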

[6] = molecular target: Cellular tumor antigen p53 (Homo sapiens) (UniProt P04637); experiment: TOX21_p53_BLA_p5_ratio: Tox21 HCT-116 p53 Agonism Beta-lactamase Assay, Ratio, Phase 5 (AID 2283599)
Outline: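 Beta-lactamase reporter ratio (blue 460 nm over green 530 nm, 405 nm excitation) after 2 h CCF4-AM loading, in HCT-116 cells exposed 16 h at 37 C to compounds pinned at 217-fold dilution. Increases relative to DMSO baseline scored.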

[7] = TOX21_p53_BLA_p5_viability: Viability Assessment in the Tox21 HCT-116 p53 Agonism Beta-lactamase Assay, Phase 5 (AID 2283600)
Outline: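 ATP luminescence (CellTiter-Glo, 30 min, RT) served as the viability read-out, with loss of signal indicating cytotoxicity. Compounds in DMSO were pinned at a 217-fold dilution onto 4000 cells/well and incubated 16 h, 37C.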

[8] = molecular target: Cellular tumor antigen p53 (Homo sapiens) (UniProt P04637); experiment: TOX21_p53_BLA_p4_ratio: Tox21 HCT-116 p53 Agonism Beta-lactamase Assay, Ratio, Phase 4 (AID 2283601)
Outline: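 Signal is the blue/green (460nm/530nm) ratio of cleaved versus uncleaved CCF4-AM substrate, read after 2 h substrate loading. Cells were HCT116 carrying the p53-responsive beta-lactamase reporter, dosed 16 h at 37C, 5% CO2; CellTiter-Glo measured in parallel.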

PGR (gene 5241) [9] = molecular target: PGR (gene 5241) (UniProt P06401); experiment: TOX21_PR_BLA_Followup_Agonist_ratio: Tox21 HEK293 Progesterone Receptor (PR) Agonism Beta-lactamase Follow-Up Assay, Ratio (AID 2283933)
PGR (gene 5241), sequence (P06401 whole entry, looked up, the tested form may be a part): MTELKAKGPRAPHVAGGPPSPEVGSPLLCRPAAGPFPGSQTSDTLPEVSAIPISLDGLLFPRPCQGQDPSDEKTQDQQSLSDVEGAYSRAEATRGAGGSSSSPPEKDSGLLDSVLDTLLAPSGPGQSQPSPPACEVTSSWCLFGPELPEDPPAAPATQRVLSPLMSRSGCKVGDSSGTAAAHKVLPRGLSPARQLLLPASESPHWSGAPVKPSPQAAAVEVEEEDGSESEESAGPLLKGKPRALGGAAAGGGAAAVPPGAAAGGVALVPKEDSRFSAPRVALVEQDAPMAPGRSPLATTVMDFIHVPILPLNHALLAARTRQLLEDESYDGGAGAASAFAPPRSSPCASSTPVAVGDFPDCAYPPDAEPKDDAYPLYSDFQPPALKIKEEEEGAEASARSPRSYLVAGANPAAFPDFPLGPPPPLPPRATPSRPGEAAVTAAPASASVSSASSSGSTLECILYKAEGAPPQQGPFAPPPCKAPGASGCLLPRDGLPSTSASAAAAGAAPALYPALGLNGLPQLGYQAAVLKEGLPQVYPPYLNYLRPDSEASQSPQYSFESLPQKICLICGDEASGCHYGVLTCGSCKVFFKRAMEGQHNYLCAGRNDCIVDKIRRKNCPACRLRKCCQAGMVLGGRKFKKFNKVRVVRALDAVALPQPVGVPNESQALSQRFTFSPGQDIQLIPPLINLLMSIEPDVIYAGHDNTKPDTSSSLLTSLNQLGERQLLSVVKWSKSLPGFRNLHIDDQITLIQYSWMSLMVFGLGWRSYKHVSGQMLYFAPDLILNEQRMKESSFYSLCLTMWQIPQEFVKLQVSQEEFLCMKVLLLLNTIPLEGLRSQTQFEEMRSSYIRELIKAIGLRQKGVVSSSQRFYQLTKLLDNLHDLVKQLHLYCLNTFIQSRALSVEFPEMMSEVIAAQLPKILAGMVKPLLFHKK
Outline: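 Read-out: ratio of cleaved (ch2) to uncleaved (ch1) beta-lactamase substrate fluorescence, gain-of-signal relative to DMSO baseline. Cells: PR-UAS-bla HEK293T, 2% charcoal-stripped FBS; compound exposure 16 hr, 37C; substrate 2 hr, RT.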

PGR (gene 5241) [10] = molecular target: PGR (gene 5241) (UniProt P06401); experiment: TOX21_PR_BLA_Followup_Antagonist_ratio: Tox21 HEK293 Progesterone Receptor (PR) Antagonism Beta-lactamase Follow-Up Assay, Ratio (AID 2283934)
Outline: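 Read-out: blue/green beta-lactamase FRET ratio (cleaved ch2 over uncleaved ch1), fitted relative to DMSO baseline. Cells: PR-UAS-bla HEK293T, GAL4-UAS reporter, stimulated with 1 nM R5020 final; 16 hr compound exposure, 37C.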

[11] = TOX21_PR_BLA_Followup_Agonist_viability: Viability Assessment in the Tox21 HEK293 Progesterone Receptor (PR) Agonism Beta-lactamase Follow-Up Assay (AID 2283935);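 further: signal loss means lower viability so actives are cytotoxic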
Outline: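 Luminescent ATP quantitation (CellTiter-Glo, 30 min, room temperature) in the same wells as the beta-lactamase read, on PR-UAS-bla HEK293T cells exposed to compound for 16 hr at 37C in 2% charcoal-stripped serum.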

PGR (gene 5241) [12] = molecular target: PGR (gene 5241) (UniProt P06401); experiment: TOX21_PR_LUC_Followup_Agonist: Tox21 HEK293 Progesterone Receptor (PR) Agonism Luciferase Follow-Up Assay (AID 2283937; active means hit-call score of the fitted dose curve at least 0.9, where 1 is the maximum; inactive means score below 0.9)
Outline: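 Luminescence read-out (ONE-Glo, 30 min at room temperature) of PR-driven luciferase in HEK293-PR-A-luc cells after 16 h compound exposure at 37C; gain of signal fitted relative to DMSO baseline.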

[13] = TOX21_PR_LUC_Followup_Agonist_viability: Viability Assessment in the Tox21 HEK293 Progesterone Receptor (PR) Agonism Luciferase Follow-Up Assay (AID 2283941);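 further: loss of signal means cytotoxicity so actives lower viability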
Outline: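 Cytotoxicity counter-screen: ATP content by CellTiter-Glo luminescence, loss of signal = reduced viability. HEK293-PR-A-luc, 3,000 cells/well, compound exposure 16 h, 37C.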

[14] = CCTE_Harrill_HTTr_Viability_MCF7: CCTE's 6-hour Cell Viability Assessment for the High-Throughput Transcriptomics (HTTr) Platform, in MCF-7 cells cultured in DMEM + 10% fetal bovine serum, Harrill Lab (AID 2284010; active means hit-call score of the fitted dose curve at least 0.9, where 1 is the maximum; inactive means score below 0.9)
Outline: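 PI exclusion, high-content imaging; 8-pt dilution series, 6 h exposure; bidirectional fit vs DMSO (neg. ctrl/baseline); gain of signal = loss of membrane integrity.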

[15] = CCTE_Harrill_HTTr_CellCount_MCF7: CCTE's Cell Proliferation Assessment for the High-Throughput Transcriptomics (HTTr) Platform, Harrill Lab (AID 2284012);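 further: count of Hoechst-stained nuclei per well by high-content imaging in MCF-7 cells; cells exposed to compound for six hours; intended direction is loss of nuclei count meaning fewer cells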
Outline: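 Readout: Hoechst nuclear count by high-content imaging. MCF-7, 8-point dilution series, 6 h exposure. Bidirectional fit vs DMSO baseline.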

Measured: AC50

O=C(O)c1nn(Cc2ccc(Cl)cc2Cl)c2ccccc12
inactive: [1] | [2] | [3] | [4] | [5] | [6] | [7] | [8]
active: [8] 81.2 µM

BrC(Br)C(Br)(Br)Br
inactive: [1] | [2] | [3] | [4] | [5] | [6] | [7] | [8]

COC(COC(N)=O)C1=C(N2CC2)C(=O)C(C)=C(N2CC2)C1=O (stereo not drawn)
inactive: [1] | [5]
active: [2] 6.58 µM | [3] 18.2 µM | [4] 0.121 µM | [6] 0.219 µM | [7] 36.3 µM | [8] 17.2 µM

CC(C)CON=O
inactive: [1] | [2] | [3] | [4] | [5] | [6] | [7] | [8]

Cc1ccccc1-n1c(C)nc2ccccc2c1=O
inactive: [1] | [2] | [3] | [4] | [5] | [6] | [8]

COc1ccc2c(c1OC)CN1CCc3cc4c(cc3C1C2)OCO4 (stereo not drawn)
active: PGR (gene 5241) [10] 5.55 µM
inactive: [1] | [2] | [3] | [4] | [5] | [7] | PGR (gene 5241) [9] | [11] | PGR (gene 5241) [12] | [13]

COc1cccc2c1cc([N+](=O)[O-])c1c(C(=O)O)cc3c(c12)OCO3
active: [2] 1.75 µM | [3] 79.8 µM | [4] 6.78 µM | [6] 13.2 µM | [8] 3.74 µM
inactive: [1] | [5] | [14] | [15]

CN[C@H]1C[C@@H](N)[C@H](O)[C@@H](O[C@@H]2O[C@H](CO)[C@H](O)[C@@H]3OC4(O[C@H]23)O[C@H](C(N)CO)[C@H](O)[C@H](O)C4O)[C@@H]1O (stereo partly drawn)
inactive: [1] | [2] | [3] | [4] | [5] | [6] | [8]

Oc1cc(Cl)cc(Cl)c1
active: [2] 79 µM | [6] 85.2 µM
inactive: [1] | [3] | [4] | [5] | [8]

O=NN1CCN(N=O)CC1
inactive: [1] | [2] | [3] | [4] | [5] | [7] | [8]

CC(=O)O[C@H]1C[C@H](O[C@H]2[C@@H](O)C[C@H](O[C@H]3[C@@H](O)C[C@H](O[C@H]4CC[C@@]5(C)[C@H](CC[C@@H]6[C@@H]5C[C@@H](O)[C@]5(C)[C@@H](C7=CC(=O)OC7)CC[C@]65O)C4)O[C@@H]3C)O[C@@H]2C)O[C@H](C)[C@H]1O[C@@H]1O[C@H](CO)[C@@H](O)[C@H](O)[C@H]1O
active: [1] 0.109 µM | [3] 0.0857 µM | [7] 0.0758 µM
inactive: [2] | [4] | [6] | [8]
